Test results as given in the supplement of paper PMC13380429.

Each compound was assayed on Vero E6 infected with SARS-CoV-2 (assay: inhibition of SARS-CoV-2 cytopathic effect; higher = more antiviral protection, active = above 15). Settings: 833.33 nM; 48 h.

SMILES | inhibition of SARS-CoV-2 cytopathic effect
Oc1ccc2[nH]cc(C3=CCNCC3)c2n1 | -1.7% (inactive)
CC(=O)Nc1ccc(C(=O)O)cc1 [acedoben] | 0.73% (inactive)
O=C(Oc1ccccc1C(=O)O)c1ccccc1O [sasapyrine] | -6.28% (inactive)
CC[C@]12CCCN3CCc4c(n(c5ccccc45)[C@@](O)(C(=O)OC)C1)[C@@H]32 [vincamine] | -2.3% (inactive)
Cc1cn([C@H]2C=C[C@@H](CO)O2)c(=O)[nH]c1=O [stavudine] | 2.52% (inactive)

Same assay, conditions: 10000 nM; 48 h

SMILES | inhibition of SARS-CoV-2 cytopathic effect
C[C@@H](N[C@H]1CCCC[C@@H]1NC(=O)c1ccc(Cl)cc1)c1cccc2ccccc12 [Calhex-231] | -1.86% (inactive)
CC(C)Oc1ccc(-c2nc(-c3cccc4c3CC[C@H]4NCCC(=O)O)no2)cc1C#N | -0.03% (inactive)
CC(C)(C(=O)O)c1ccc(C(=O)CCCN2CCC(OC(c3ccccc3)c3ccccc3)CC2)cc1 [carebastine] | -0.56% (inactive)
CCCCCCCCCCCCCCCC(=O)OC(C)C [isopropyl-palmitate] | -2.42% (inactive)
Cc1cccn2c(=O)c(/C=C(\C#N)c3nc4ccccc4s3)c(Oc3ccc(F)cc3)nc12 | -0.23% (inactive)
Cc1ccccc1C(C(=O)NC1CCCCC1)N(C(=O)Cn1ccnc1C)c1cccc(F)c1 (stereo not given) | -0.96% (inactive)
NC1=NCC2c3ccccc3Cc3ccccc3N12 (stereo not given) [epinastine] | 1.93% (inactive)
CCC1(c2c[nH]cn2)Cc2ccccc2C1 [atipamezole] | 1.28% (inactive)
COc1cc(O)c(C(=O)c2ccccc2)cc1S(=O)(=O)O [sulisobenzone] | 1.98% (inactive)
O=C([O-])CN1CCN(CC(=O)[O-])CCN([C@H](CO)[C@H](O)CO)CCN(CC(=O)[O-])CC1.[Gd+3] (racemic) [gadobutrol] | 2.16% (inactive)
c1cnc2c([O][Ga]([O]c3cccc4cccnc34)[O]c3cccc4cccnc34)cccc2c1 [gallium-triquinolin-8-olate] | 3.63% (inactive)
CN(C)CC[C@H](CSc1ccccc1)Nc1ccc(S(=O)(=O)NC(=O)c2ccc(N3CCN(Cc4ccccc4-c4ccc(Cl)cc4)CC3)cc2)cc1[N+](=O)[O-] | -20.2% (inactive)
CCOC(=O)[C@@](C)(N)Cc1ccc(O)c(O)c1 [methyldopate] | 2.33% (inactive)
O=C1NCCN1c1ncc([N+](=O)[O-])s1 [niridazole] | -4.56% (inactive)
COc1ccc(C(=O)NCc2cccnc2)cc1C(=O)NCc1cccnc1 [picotamide] | -1.62% (inactive)
CNc1cc2[nH]c(=O)n(-c3ccc(NC(=O)NS(=O)(=O)c4ccc(Cl)s4)cc3)c(=O)c2cc1F [elinogrel] | -1.62% (inactive)
COc1cc(C[C@H]2C(=O)OC[C@@H]2Cc2ccc(OC)c(OC)c2)ccc1O [arctigenin] | 2.1% (inactive)
CCN(CC)C(=O)/C(C#N)=C/c1cc(O)c(O)c([N+](=O)[O-])c1 [entacapone] | -0.4% (inactive)
NS(=O)(=O)c1cc2c(cc1Cl)N=C(CSCc1ccccc1)NS2(=O)=O [benzthiazide] | -0.2% (inactive)
O=c1sn(-c2cccc3ccccc23)c(=O)n1Cc1ccccc1 [tideglusib] | -0.03% (inactive)

SMILES | inhibition of SARS-CoV-2 cytopathic effect
C#C[C@]1(OC(=O)CCCCCC)CC[C@H]2[C@@H]3CCC4=CC(=O)CC[C@@H]4[C@H]3CC[C@@]21C [norethisterone-enanthate] | -1.58% (inactive)
O=C(O)C(O)C(O)C(=O)O (stereo not given) [tartaric-acid] | -0.64% (inactive)
O[C@H]1CC[C@H](Nc2nc(-c3ccccc3)nc3[nH]ccc23)CC1 | -0.8% (inactive)
O=C(NCC(=O)N1CCCC1)Nc1ccc2cnccc2c1 | -1.4% (inactive)
CC1(C)NC(=O)N(c2ccc([N+](=O)[O-])c(C(F)(F)F)c2)C1=O [nilutamide] | 1.01% (inactive)
CC(=O)CC(=O)O [lithium-acetoacetate] | 0.27% (inactive)
Cc1ncc(Cl)cc1NCc1ccc(C(=O)N[C@@H](CC2CCCC2)C(=O)NC2CC2)s1 | -2.59% (inactive)
CCCC(=O)Nc1cccc(NC(=O)c2ccccc2Br)c1 | -0.66% (inactive)
CCCCCCCCCCCCCCOc1ccc(C(=O)O)o1 | 2.73% (inactive)
Cn1c(-c2ccccc2)nnc1S(C)(=O)=O | 2.92% (inactive)
CCCOc1ccc2[nH]c(NC(=O)OC)nc2c1 [oxibendazole] | -0.04% (inactive)
CC[N+]1(C)CCCC(OC(=O)C(O)(c2ccccc2)c2ccccc2)C1 (stereo not given) [pipenzolate] | -1.6% (inactive)
CCCn1c(=O)c2[nH]c(-c3cnn(Cc4cccc(C(F)(F)F)c4)c3)nc2n(CC)c1=O | 0.11% (inactive)
C[n+]1cccc(C(=O)[O-])c1 [trigonelline] | 0.82% (inactive)
O=C(O)Cc1sc(-c2ccccc2)nc1-c1ccc(Cl)cc1 [fentiazac] | 1.91% (inactive)
Oc1ccc2[nH]cc(C3=CCNCC3)c2n1 | -2.6% (inactive)
CC(=O)Nc1ccc(C(=O)O)cc1 [acedoben] | 3.31% (inactive)
O=C(Oc1ccccc1C(=O)O)c1ccccc1O [sasapyrine] | -11.8% (inactive)
CC[C@]12CCCN3CCc4c(n(c5ccccc45)[C@@](O)(C(=O)OC)C1)[C@@H]32 [vincamine] | -1.71% (inactive)
Cc1cn([C@H]2C=C[C@@H](CO)O2)c(=O)[nH]c1=O [stavudine] | -1.21% (inactive)
